Measurements from PubChem BioAssay (EPA / NIEHS).
Calls of active or inactive are those of the source. How the source made its calls: active means hit-call score of the fitted dose curve at least 0.9, where 1 is the maximum; inactive means score below 0.9.

Legend:
Conditions in all cases: mRNA level, 48 h; actives raise or lower the signal
[1] = read-out: Cytochrome P450 7A1 (Homo sapiens) (UniProt P22680); assay: LTEA_HepaRG_CYP7A1: Life Technologies and Expression Analysis (LTEA) Assay for Cytochrome P450 7A1 (CYP7A1) using HepaRG (AID 2283496)
Outline: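 Using 0.5% DMSO as vehicle and baseline, chemicals were tested in duplicate over an 8-point range from 100 uM on HepaRG cells for 48 h; qRT-PCR signals were normalised to ACTB, GAPDH and POLR2A.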

[2] = read-out: Glutathione S-Transferase (GSTA2), GSTA2 (gene 2939); assay: LTEA_HepaRG_GSTA2: Life Technologies and Expression Analysis (LTEA) Assay for Glutathione S-Transferase (GSTA2) using HepaRG (AID 2283497)
Outline: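 Oxidative-stress marker GSTA2 is quantified by TaqMan qRT-PCR in HepaRG cultures treated 48 h across an eight-point range to 100 uM. Expression is normalized to endogenous controls and compared with 0.5% DMSO vehicle.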

[3] = read-out: Glutamate-cysteine ligase catalytic (GCLC), GCLC (gene 2729); assay: LTEA_HepaRG_GCLC: Life Technologies and Expression Analysis (LTEA) Assay for Glutamate-cysteine ligase catalytic (GCLC) using HepaRG (AID 2283498)
Outline: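 Oxidative-stress marker GCLC is measured as mRNA change in human HepaRG liver cells after 48 h chemical treatment in 0.5% DMSO, eight concentrations from 100 uM. Activity is fitted bidirectionally against vehicle.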

[4] = read-out: Glutamate-cysteine ligase regulatory (GCLM), GCLM (gene 2730); assay: LTEA_HepaRG_GCLM: Life Technologies and Expression Analysis (LTEA) Assay for Glutamate-cysteine ligase regulatory (GCLM) using HepaRG (AID 2283500)
Outline: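 HepaRG, 48 h dosing, 100 uM top, half-log x8, 0.5% DMSO vehicle. Readout: GCLM mRNA by TaqMan qRT-PCR, housekeeping-normalized (ACTB/GAPDH/POLR2A). Curves fit bidirectionally vs DMSO baseline.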

[5] = read-out: Glutathione S-transferase M3 (GSTM3), GSTM3 (gene 2947); assay: LTEA_HepaRG_GSTM3: Life Technologies and Expression Analysis (LTEA) Assay for Glutathione S-transferase M3 (GSTM3) using HepaRG (AID 2283501)
Outline: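 HepaRG, plated 48 h, then serum-free induction medium; test chemical 48 h, duplicate; 100 uM top, half-log x8, 0.5% DMSO. Read-out: GSTM3 mRNA (TaqMan qRT-PCR, Fluidigm array). Bidirectional fit vs DMSO.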

[6] = read-out: Heat shock 70 kDa protein 1 (HSPA1A), gene 3303; assay: LTEA_HepaRG_HSPA1A: Life Technologies and Expression Analysis (LTEA) Assay for Heat shock 70 kDa protein 1 (HSPA1A) using HepaRG (AID 2283502)
Outline: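 HepaRG, 48 h exposure, 8-pt half-log CRC from 100 uM in 0.5% DMSO, duplicates. Readout: TaqMan qRT-PCR of HSPA1A mRNA, housekeeping-normalized (ACTB/GAPDH/POLR2A). Bidirectional fit vs 0.5% DMSO baseline.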

[7] = read-out: Hypoxia-inducible factor 1-alpha (Homo sapiens) (UniProt Q16665); assay: LTEA_HepaRG_HIF1A: Life Technologies and Expression Analysis (LTEA) Assay for Hypoxia-inducible factor 1 (HIF1A) Trancription factor using HepaRG (AID 2283503)
Outline: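 Gain- or loss-of-signal HIF1A mRNA changes are fitted against a DMSO baseline. HepaRG cultures receive eight concentrations, highest 100 uM, for 48 h in serum-free induction medium with 0.5% DMSO.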

[8] = read-out: 3-Hydroxy-3-Methylglutaryl-CoA Synthase 2 (HMGCS2), HMGCS2 (gene 3158); assay: LTEA_HepaRG_HMGCS2: Life Technologies and Expression Analysis (LTEA) Assay for 3-Hydroxy-3-Methylglutaryl-CoA Synthase 2 (HMGCS2) using HepaRG (AID 2283504)
Outline: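 HepaRG, plated 48 h then switched to serum-free induction media; cmpd 8-pt, max 100 uM, 1/2-log, 0.5% DMSO, n=2, 48 h. HMGCS2 mRNA by Fluidigm TaqMan qRT-PCR, ACTB/GAPDH/POLR2A norm; bidirectional fit vs DMSO.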

HGF (gene 3082) = assay: LTEA_HepaRG_HGF: Life Technologies and Expression Analysis (LTEA) Assay for Hepatocyte Growth Facto (HGF) using HepaRG (AID 2283505)
Outline: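 Read-out is HGF transcript level by qRT-PCR, normalized to three housekeeping genes, fitted bidirectionally against 0.5% DMSO vehicle. Human HepaRG cells received test chemicals for 48 h at up to 100 uM.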

[9] = read-out: growth arrest and DNA damage 45 (GADD45G), GADD45G (gene 10912); assay: LTEA_HepaRG_GADD45G: Life Technologies and Expression Analysis (LTEA) Assay for growth arrest and DNA damage 45 (GADD45G) using HepaRG (AID 2283499)
Outline: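 Gain or loss of GADD45G mRNA, quantified by TaqMan qRT-PCR against three housekeeping genes, is fitted in both directions relative to 0.5% DMSO. Human HepaRG cultures receive test chemical for 48 h at up to 100 uM.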

Measured: AC50

Sequence of Hypoxia-inducible factor 1-alpha (Homo sapiens) (Q16665 whole entry, looked up): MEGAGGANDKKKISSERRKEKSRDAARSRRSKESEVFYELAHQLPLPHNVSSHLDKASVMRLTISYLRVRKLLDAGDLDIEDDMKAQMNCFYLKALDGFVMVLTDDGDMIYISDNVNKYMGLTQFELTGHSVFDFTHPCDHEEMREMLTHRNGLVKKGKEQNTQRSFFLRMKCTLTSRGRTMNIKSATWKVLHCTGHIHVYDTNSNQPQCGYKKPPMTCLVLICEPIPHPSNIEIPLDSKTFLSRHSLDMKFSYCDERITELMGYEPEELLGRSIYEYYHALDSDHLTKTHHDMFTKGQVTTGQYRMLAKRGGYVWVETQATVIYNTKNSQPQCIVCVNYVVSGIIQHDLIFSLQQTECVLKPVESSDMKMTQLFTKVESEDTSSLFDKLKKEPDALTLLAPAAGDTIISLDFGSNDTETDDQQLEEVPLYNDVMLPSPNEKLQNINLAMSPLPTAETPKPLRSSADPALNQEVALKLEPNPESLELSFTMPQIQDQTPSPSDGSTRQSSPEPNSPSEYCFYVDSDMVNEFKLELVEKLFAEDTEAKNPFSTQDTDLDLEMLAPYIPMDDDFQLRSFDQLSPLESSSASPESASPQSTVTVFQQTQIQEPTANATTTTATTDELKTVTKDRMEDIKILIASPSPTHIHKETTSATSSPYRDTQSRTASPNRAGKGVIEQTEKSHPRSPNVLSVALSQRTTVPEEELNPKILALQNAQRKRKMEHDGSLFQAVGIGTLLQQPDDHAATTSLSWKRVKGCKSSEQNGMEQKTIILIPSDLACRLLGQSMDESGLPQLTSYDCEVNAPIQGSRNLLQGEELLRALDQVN

Nc1c(Cl)c(Cl)nc(C(=O)O)c1Cl
not listed: [9]
inactive: all other assays above

O=C1C2CC=CCC2C(=O)N1SC(Cl)(Cl)Cl (stereo not drawn)
not listed: [7]
inactive: all other assays above

CN/C(=N\[N+](=O)[O-])NCc1cnc(Cl)s1
active: [1] 50 µM
not listed: [9]
inactive: all other assays above

Cc1nc(N(C)C)nc(OC(=O)N(C)C)c1C
not listed: [7] | [9]
inactive: all other assays above

CCCN(CC)CC1COC2(CCC(C(C)(C)C)CC2)O1 (stereo not drawn)
not listed: [9]
inactive: all other assays above

CCOc1nc(C(Cl)(Cl)Cl)ns1
active: [3] 0.939 µM | [4] 1.14 µM | [5] 22.9 µM | HGF (gene 3082) 1.21 µM
inactive: [2] | [9] | [6] | [8]

COCC(=O)N(c1c(C)cccc1C)C(C)C(=O)OC (stereo not drawn)
not listed: [7] | [9]
inactive: all other assays above

CC(C)=CC1C(C(=O)OCc2coc(Cc3ccccc3)c2)C1(C)C (stereo not drawn)
not listed: [7] | [9]
inactive: all other assays above

COCC(C)N(C(=O)CCl)c1c(C)csc1C (stereo not drawn)
active: [1] 29.5 µM | [2] 25 µM | [3] 50 µM
not listed: [7] | [9]
inactive: all other assays above

CCNC(=O)NC(=O)C(C#N)=NOC
inactive: [2] | [4] | [5] | [6] | HGF (gene 3082)
active: [3] 9.92 µM | [8] 50 µM

COP(=S)(OC)SCn1nnc2ccccc2c1=O
not listed: [9]
inactive: all other assays above

CCCCC(C#N)(Cn1cncn1)c1ccc(Cl)cc1 (stereo not drawn)
active: [8] 78.1 µM
not listed: [7] | [9]
inactive: all other assays above

Cn1c(-c2ccccc2)cc(-c2ccccc2)[n+]1C
inactive: [4] | [7] | HGF (gene 3082)
active: [1] 57.2 µM | [2] 65.9 µM | [3] 82.3 µM | [5] 85.7 µM | [6] 40.2 µM | [8] 35 µM

Nc1cnn(-c2ccccc2)c(=O)c1Cl
not listed: [7] | [9]
inactive: all other assays above

CCNP(=S)(OC)O/C(C)=C/C(=O)OC(C)C (stereo not drawn)
active: [4] 9.92 µM | [8] 25.8 µM
not listed: [7] | [9]
inactive: all other assays above

CCN(CC)C(=O)C(C)Oc1cccc2ccccc12 (stereo not drawn)
active: [1] 35.5 µM | [8] 76.9 µM
not listed: [3] | [9]
inactive: all other assays above

Nc1c(Cl)c(F)nc(OCC(=O)O)c1Cl
not listed: [9]
inactive: all other assays above

CCOP(=O)(OCC)Oc1nc(Cl)c(Cl)cc1Cl
inactive: [4] | [5] | [6] | HGF (gene 3082)
active: [1] 83.8 µM | [2] 75.5 µM | [3] 84.1 µM | [8] 84.8 µM

C=C(C)CN(CC)c1c([N+](=O)[O-])cc(C(F)(F)F)cc1[N+](=O)[O-]
not listed: [7] | [9]
inactive: all other assays above
